Results: PubChem BioAssay (Tox21)
Records with an inconclusive call do not appear. Active and inactive are the calls of the source. Unless noted, calls come from the whole dose curve; as a rule, active = well fitted curve in the direction sought with a large enough effect in the repeat runs; inconclusive = weak or mixed curves; inactive = no such curve, though single readings can be large; an effect the other way counts as inactive or inconclusive.

Columns and labels:
[1] = qHTS assay for small molecule agonists of the p53 signaling pathway - cell viability (AID 651633; calls by dose curve;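 note: p53RE-bla HCT reporter cells with a stable beta-lactamase p53 reporter; series mostly up to about 83 µM; nearly all actives have a fitted effect of over 30% in size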)
Method in brief: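 p53RE-bla cells, seeded at 4,000 per well and rested 5 h at 37 C/5% CO2, received compounds in DMSO for 16 h at 37 C. CellTiter-Glo was then added, and luminescence was read after 30 min at room temperature to gauge cytotoxicity.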

[2] = qHTS assay for small molecules that induce genotoxicity in human embryonic kidney cells expressing luciferase-tagged ATAD5 - cell viability (AID 651634; calls by dose curve; note: nearly all actives have a fitted effect of over 25% in size; note: potency is the fitted concentration of half-maximal effect)
Method in brief: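 Here HEK293T cells with the ATAD5 luciferase reporter are incubated with test compounds for 15.5 hr, and cytotoxicity is then gauged by measuring protease activity in live cells using fluorescence.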

[3] = qHTS assay for small molecule disruptors of the mitochondrial membrane potential - cell viability (AID 720634; calls by dose curve;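 note: human HepG2 liver cancer cells; series mostly up to about 83 µM; nearly all actives have a fitted effect of over 20% in size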)
Method in brief: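 Viability of HepG2 cells is scored from ATP content by luminescence; cells are exposed to compound for 1 hr at 37 C and 5% CO2, then dosed with m-MPI dye before the CellTiter-Glo reagent.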

[4] = qHTS assay for small molecule disruptors of the mitochondrial membrane potential (AID 720635)
Method in brief: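 HepG2 cells (2,000/well) attached overnight at 37C, then took compound for 1 hr at 37C, 5% CO2. Mito-MPS dye was added for 30 min; fluorescence was read at 490/535 nm (monomers) and 540/590 nm (aggregates).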

[5] = qHTS assay to test for compound auto fluorescence at 590 nm (red) in HepG2 cells (AID 720674)
Method in brief: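 Compound auto-fluorescence is scored relative to Rose Bengal sodium, measured at 540/590 nm in live HepG2 cultures after 1 hr compound contact (37 C, 5% CO2).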

[6] = qHTS assay to test for compound auto fluorescence at 535 nm (green) in HepG2 cells (AID 720675)
[7] = qHTS assay to test for compound auto fluorescence at 460 nm (blue) in HEK293 cells (AID 720678)
Method in brief: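 HEK293 cells (2,000/well, medium with 10% dialyzed FBS) attached 4-5 hr, then exposed to compound overnight at 37C, 5% CO2. Blue fluorescence read at 405/460 nm, with triamterene as reference fluorophore.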

[8] = qHTS assay to test for compound auto fluorescence at 590 nm (red) in HEK293 cells (AID 720679)
Method in brief: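 HEK293 cells (2,000/well, 10% dialyzed FBS) attached 4-5 hr, then dosed with compound or DMSO and incubated overnight at 37C, 5% CO2. Red fluorescence read at 540/590 nm, Rose Bengal sodium as reference fluorophore.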

[9] = qHTS assay to test for compound auto fluorescence at 535 nm (green) in HEK293 cells (AID 720680)
[10] = qHTS assay to test for compound auto fluorescence at 460 nm (blue) in HEK293 cell free culture (AID 720681)
Method in brief: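 Test compounds were pinned into cell-free culture medium (DMEM with 10% FBS) and fluorescence was read directly at Ex/Em 405/460 nm. Signals were expressed as fluorescence equivalents of triamterene, with DMSO vehicle as control.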

[11] = qHTS assay to test for compound auto fluorescence at 535 nm (green) in HEK293 cell free culture (AID 720682)
Method in brief: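 Read-out: 485/535 nm fluorescence intensity, calibrated against fluorescein. Medium only (DMEM + 10% FBS, no cells); test compound or DMSO vehicle added by pintool before plate reading.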

[12] = qHTS assay to test for compound auto fluorescence at 590 nm (red) in HEK293 cell free culture (AID 720683)
Method in brief: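 Tox21 10K library compounds were pinned into cell-free DMEM with 10% FBS and fluorescence was read at excitation 540 nm. Activity is expressed as Rose Bengal sodium equivalency.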

[13] = qHTS assay to test for compound auto fluorescence at 590 nm (red) in HepG2 cell free culture (AID 720684)
Method in brief: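 Ex 540 / Em 590 nm read of compound in cell-free MEM (10% FBS). Rose Bengal sodium reference.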

[14] = qHTS assay to test for compound auto fluorescence at 460 nm (blue) in HepG2 cell free culture (AID 720685)
Method in brief: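 Cell-free plates of MEM plus 10% FBS received 23 nL compound or DMSO vehicle; blue-channel (405/460 nm) intensity scored against triamterene as reference fluorophore.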

[15] = qHTS assay to test for compound auto fluorescence at 535 nm (green) in HepG2 cell free culture (AID 720686)
[16] = qHTS assay to test for compound auto fluorescence at 460 nm (blue) in HepG2 cells (AID 720687)
Method in brief: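 Cells (2,000/well in MEM with 10% FBS) attached overnight at 37 C, then were exposed to compound or DMSO for 1 hr at 37 C, 5% CO2. Fluorescence read at Ex/Em 405/460 nm, expressed as triamterene-equivalent signal.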

[17] = molecular target: Glucocorticoid receptor (Homo sapiens) (UniProt P04150); test: qHTS assay to identify small molecule antagonists of the glucocorticoid receptor (GR) signaling pathway (AID 720692; active = well fitted inhibition curve with a large enough effect in the signal ratio in the repeat runs, not every such curve was filed as active; the % refers to the signal ratio)
Glucocorticoid receptor (Homo sapiens), sequence (P04150 whole entry, looked up): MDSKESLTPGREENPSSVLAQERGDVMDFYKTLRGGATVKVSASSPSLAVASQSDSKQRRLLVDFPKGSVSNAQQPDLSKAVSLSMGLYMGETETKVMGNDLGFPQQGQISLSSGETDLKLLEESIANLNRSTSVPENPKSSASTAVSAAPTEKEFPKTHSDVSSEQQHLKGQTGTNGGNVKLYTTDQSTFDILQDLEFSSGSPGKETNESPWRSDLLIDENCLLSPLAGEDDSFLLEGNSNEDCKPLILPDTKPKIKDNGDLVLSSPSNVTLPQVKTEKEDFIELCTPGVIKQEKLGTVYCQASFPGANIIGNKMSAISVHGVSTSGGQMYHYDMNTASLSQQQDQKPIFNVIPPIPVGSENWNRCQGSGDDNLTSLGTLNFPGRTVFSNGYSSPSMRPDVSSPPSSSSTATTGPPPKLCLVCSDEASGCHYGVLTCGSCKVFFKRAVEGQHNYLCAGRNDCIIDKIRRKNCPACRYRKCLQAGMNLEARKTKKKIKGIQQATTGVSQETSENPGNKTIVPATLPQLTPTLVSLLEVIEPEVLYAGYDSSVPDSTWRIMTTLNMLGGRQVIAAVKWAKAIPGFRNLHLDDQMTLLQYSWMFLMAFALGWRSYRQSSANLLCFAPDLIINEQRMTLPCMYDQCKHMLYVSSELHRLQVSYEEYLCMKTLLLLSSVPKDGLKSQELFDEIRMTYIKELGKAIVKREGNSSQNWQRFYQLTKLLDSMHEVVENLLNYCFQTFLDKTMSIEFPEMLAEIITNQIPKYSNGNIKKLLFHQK
Method in brief: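 In a 1536-well cell format, compounds were added 4 h after seeding GR-bla HeLa cells, together with dexamethasone at 5 nM final; reporter activity was measured by FRET-substrate fluorescence following 18 h at 37 C.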

[18] = qHTS assay for small molecules that induce genotoxicity in human embryonic kidney cells expressing luciferase-tagged ATAD5 (AID 651632); note: nearly all actives have a fitted effect of over 15% in size
Method in brief: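 DMSO vehicle served as the control. HEK293T reporter cells, 16 hr at 37C, then 30 min Amplite at room temperature; ATAD5 induction is measured as luciferase activity.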

[19] = molecular target: Glucocorticoid receptor (Homo sapiens) (UniProt P04150); test: qHTS assay to identify small molecule agonists of the glucocorticoid receptor (GR) signaling pathway (AID 720691; active = well fitted activation curve with a large enough effect in the signal ratio in the repeat runs, not every such curve was filed as active; the % refers to the signal ratio)
Method in brief: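 Compounds in DMSO, alongside positive controls, were added to GR-bla HeLa reporter cells and incubated 18 h at 37 C; GRE-driven beta-lactamase was detected by fluorescence after 2 h with FRET substrate at room temperature.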
% is set by controls: 0 for no effect and ±100 for the full control effect.

COCCOCCOCCOC
inactive: outcome [1] | Potency [2] | outcome [3] | Potency [4] | outcome [5] | outcome [6] | outcome [7] | outcome [8] | outcome [9] | outcome [10] | outcome [11] | outcome [12] | outcome [13] | outcome [14] | outcome [15] | outcome [16] | outcome [17]

N#CCCOCCOCCC#N
inactive: outcome [18] | outcome [1] | outcome [3] | outcome [5] | outcome [6] | outcome [7] | outcome [8] | outcome [9] | outcome [10] | outcome [11] | outcome [12] | outcome [13] | outcome [14] | outcome [15] | outcome [16] | outcome [17]

Cn1c(=O)c2c(ncn2CC2OCCO2)n(C)c1=O
inactive: outcome [18] | outcome [3] | outcome [5] | outcome [6] | outcome [7] | outcome [8] | outcome [9] | outcome [10] | outcome [11] | outcome [12] | outcome [13] | outcome [14] | outcome [15] | outcome [16]

O=CN1CCOCC1
inactive: outcome [18] | outcome [1] | outcome [3] | outcome [5] | outcome [6] | outcome [7] | outcome [8] | outcome [9] | outcome [10] | outcome [11] | outcome [12] | outcome [13] | outcome [14] | outcome [15] | outcome [16]

NC(Cc1c[nH]c2ccccc12)C(=O)O (stereo not given)
inactive: outcome [1] | Potency [2] | outcome [5] | outcome [6] | outcome [7] | outcome [8] | outcome [9] | outcome [10] | outcome [11] | outcome [12] | outcome [13] | outcome [14] | outcome [15] | outcome [16] | Potency [19] | outcome [17]

C=CCOC(=O)c1ccc(C(=O)OCC=C)c(C(=O)OCC=C)c1
inactive: outcome [18] | outcome [1] | Potency [4] | outcome [5] | outcome [6] | outcome [7] | outcome [8] | outcome [9] | outcome [10] | outcome [11] | outcome [12] | outcome [13] | outcome [14] | outcome [15] | outcome [16]

CCOC(=O)C(C)(C)C
inactive: outcome [18] | outcome [1] | outcome [3] | Potency [4] | outcome [5] | outcome [6] | outcome [7] | outcome [8] | outcome [9] | outcome [10] | outcome [11] | outcome [12] | outcome [13] | outcome [14] | outcome [15] | outcome [16]

Nc1cc(Cl)cc(S(=O)(=O)O)c1O
inactive: outcome [18] | outcome [3] | outcome [5] | outcome [6] | outcome [7] | outcome [8] | outcome [9] | outcome [10] | outcome [11] | outcome [12] | outcome [13] | outcome [14] | outcome [15] | outcome [16]

C=C(C)[C@@H]1CC[C@@H](C)C[C@@H]1O
inactive: outcome [1] | Potency [2] | outcome [3] | outcome [5] | outcome [6] | outcome [7] | outcome [8] | outcome [9] | outcome [10] | outcome [11] | outcome [12] | outcome [13] | outcome [14] | outcome [15] | outcome [16]

Cc1cccc(Nc2ccncc2S(=O)(=O)NC(=O)NC(C)C)c1
inactive: outcome [18] | outcome [1] | outcome [3] | Potency [4] | fluorescence, relative to Rose Bengal [5] -0.554% [at 18.6 µM] | fluorescence, % of fluorescein control [6] 0.0113% [at 18.6 µM] | fluorescence, % of triamterene [7] 0.173% [at 18.6 µM] | fluorescence, % of fluorescent control [8] 0.875% [at 18.6 µM] | fluorescence, % of fluorescein [9] -0.12% [at 18.6 µM] | fluorescence, % of fluorescent control [10] -0.219% [at 18.6 µM] | activity change [11] -0.379% [at 18.6 µM] | fluorescence, % of fluorescent control [12] 0.257% [at 18.6 µM] | fluorescence, % of Rose Bengal [13] -0.0539% [at 18.6 µM] | fluorescence, % of fluorescent control [14] -0.124% [at 18.6 µM] | fluorescence, % of fluorescein control [15] 0.0067% [at 18.6 µM] | fluorescence, % of fluorescent control [16] -0.0073% [at 18.6 µM] | Potency [19] | outcome [17]

O=C(O)c1ccccc1C(=O)OCc1ccccc1
inactive: outcome [1] | Potency [2] | outcome [3] | outcome [5] | outcome [6] | outcome [7] | outcome [8] | outcome [9] | outcome [10] | outcome [11] | outcome [12] | outcome [13] | outcome [14] | outcome [15] | outcome [16] | Potency [19] | outcome [17]

CCCCCCCCCCCCCC(=O)OC
inactive: outcome [18] | Potency [2] | outcome [5] | outcome [6] | outcome [7] | outcome [8] | outcome [9] | outcome [10] | outcome [11] | outcome [12] | outcome [13] | outcome [14] | outcome [15] | outcome [16] | Potency [19] | outcome [17]

C[C@@H]1C[C@H]2[C@@H]3C[C@H](F)C4=CC(=O)C=C[C@]4(C)[C@@]3(F)[C@@H](O)C[C@]2(C)[C@@]1(O)C(=O)CO
inactive: outcome [1] | outcome [3] | fluorescence, relative to Rose Bengal [5] -0.458% [at 18.6 µM] | fluorescence, % of fluorescein control [6] 0.0352% [at 18.6 µM] | fluorescence, % of triamterene [7] -0.0057% [at 18.6 µM] | fluorescence, % of fluorescent control [8] -0.084% [at 18.6 µM] | fluorescence, % of fluorescein [9] 0.12% [at 18.6 µM] | fluorescence, % of fluorescent control [10] -0.0209% [at 18.6 µM] | activity change [11] 0.0847% [at 18.6 µM] | fluorescence, % of fluorescent control [12] -0.0134% [at 18.6 µM] | fluorescence, % of Rose Bengal [13] 0.414% [at 18.6 µM] | fluorescence, % of fluorescein control [15] 0.0581% [at 18.6 µM] | fluorescence, % of fluorescent control [16] -0.0249% [at 18.6 µM]

O=C(O)c1c(Cl)ccc(Cl)c1Cl
inactive: outcome [18] | Potency [2] | outcome [5] | outcome [6] | outcome [7] | outcome [8] | outcome [9] | outcome [10] | outcome [11] | outcome [12] | outcome [13] | outcome [14] | outcome [15] | outcome [16] | Potency [19] | outcome [17]

CNC(=O)C(c1ccccc1)c1ccccc1
inactive: outcome [18] | outcome [1] | Potency [2] | outcome [5] | outcome [6] | outcome [7] | outcome [8] | outcome [10] | outcome [11] | outcome [12] | outcome [13] | outcome [14] | outcome [15] | outcome [16] | Potency [19] | outcome [17]

COc1cc2c(Nc3ccc(Br)cc3F)ncnc2cc1OCC1CCN(C)CC1
inactive: outcome [18] | outcome [3] | outcome [5] | outcome [6] | outcome [7] | outcome [8] | outcome [9] | outcome [10] | outcome [11] | outcome [12] | outcome [13] | outcome [14] | outcome [15] | outcome [16] | Potency [19]
active: Potency [2] 13.3 µM
